From PubChem BioAssay
ALDH1A1 inh: qHTS Assay for Inhibitors of Aldehyde Dehydrogenase 1 (ALDH1A1); Purified ALDH1A1, NADH fluorescence, propionaldehyde substrate; Potency, µM (top dose mostly 75.3 µM), hits mostly inhibitors; 7.3% of 220,000 active; Aldehyde dehydrogenase 1A1 (Homo sapiens), P00352; active means well fitted inhibition curve with a large enough effect, not every such curve was filed as active; inconclusive means small, poorly fitted or top-dose-only effect, or another doubt; inactive means no such curve, though single readings can be large or run the other way
GLA inh pH 4.5: qHTS Assay for Inhibitors of Human alpha-Galactosidase at pH 4.5 | purified enzyme, 4-MU-alpha-Gal fluorescence, pH 4.5 | activity change, negative = inhibition, % at 105 µM | 230,000 tested, under 10 active
GLA spleen mod: qHTS Assay for Inhibitors and Activators of Human alpha-Galactosidase From Spleen Homogenate. Potency, µM (series often up to 80 µM), most hits filed as inhibitors. Alpha-galactosidase A (Homo sapiens), P06280. 0.008% of 240,000 active. human spleen homogenate, 4MU-alpha-Gal fluorescence, 40 min. AID 2107, 2009
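qHTS titration in buffer at pH 5.0. Alpha-galactosidase activity in spleen homogenate was measured via 4-methylumbelliferone release from 1 mM fluorogenic substrate after 40 min at 37C and a pH 10 stop. AC50 came from Hill fits of control-normalized data.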
HPGD block: qHTS Assay for Inhibitors of HPGD (15-Hydroxyprostaglandin Dehydrogenase); purified HPGD, NADH fluorescence kinetic, PGE2 substrate; 15-hydroxyprostaglandin dehydrogenase [NAD(+)] (Homo sapiens), P15428; Potency, µM, most hits filed as inhibitors; 4.3% of 150,000 active; active means well fitted inhibition curve with a large enough effect, not every such curve was filed as active; inconclusive means small, poorly fitted or top-dose-only effect, or another doubt; inactive means no such curve, though single readings can be large or run the other way
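NADH formation kinetics: reaction with 30 uM PGE2 and 1 mM NAD+ (final), 20 nM enzyme, Tris-HCl pH 8 with Tween 20, after 15 min compound preincubation at room temperature. Fluorescence change, last versus first of five reads.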
PNC assembly inh: High Content Assay for Compounds that inhibit the Assembly of the Perinucleolar Compartment; PC3M PTB-GFP, PNC prevalence imaging, 16 h; active compounds read low; activity change (PNC), negative = inhibition, % at 10 µM; 3.1% of 140,000 active; AID 2417, 2010;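 active means readout at or below -70, meaning at least 70% loss of cells showing the perinucleolar compartment, a nuclear body marking cancer cells; inconclusive means readout between -30 and a set limit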
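Compounds are pinned in duplicate onto adhered PC3M cells stably expressing GFP-tagged PTB and incubated 16 h at 37 C. Cells are then fixed, nuclei stained with Hoechst, and PNC-positive cells counted.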
ALOX12 inhib: qHTS Assay for Inhibitors of 12-hLO (12-human lipoxygenase). 0.12% of 150,000 active. purified 12-hLO, xylenol orange hydroperoxide absorbance. Polyunsaturated fatty acid lipoxygenase ALOX12 (Homo sapiens), P18054. AID 1452, 2008. Potency, µM (highest dose often 57.1 µM), hits mostly inhibitors; further: nearly all actives have a fitted effect of over 55% in size
Target sequence (P18054 whole entry, looked up): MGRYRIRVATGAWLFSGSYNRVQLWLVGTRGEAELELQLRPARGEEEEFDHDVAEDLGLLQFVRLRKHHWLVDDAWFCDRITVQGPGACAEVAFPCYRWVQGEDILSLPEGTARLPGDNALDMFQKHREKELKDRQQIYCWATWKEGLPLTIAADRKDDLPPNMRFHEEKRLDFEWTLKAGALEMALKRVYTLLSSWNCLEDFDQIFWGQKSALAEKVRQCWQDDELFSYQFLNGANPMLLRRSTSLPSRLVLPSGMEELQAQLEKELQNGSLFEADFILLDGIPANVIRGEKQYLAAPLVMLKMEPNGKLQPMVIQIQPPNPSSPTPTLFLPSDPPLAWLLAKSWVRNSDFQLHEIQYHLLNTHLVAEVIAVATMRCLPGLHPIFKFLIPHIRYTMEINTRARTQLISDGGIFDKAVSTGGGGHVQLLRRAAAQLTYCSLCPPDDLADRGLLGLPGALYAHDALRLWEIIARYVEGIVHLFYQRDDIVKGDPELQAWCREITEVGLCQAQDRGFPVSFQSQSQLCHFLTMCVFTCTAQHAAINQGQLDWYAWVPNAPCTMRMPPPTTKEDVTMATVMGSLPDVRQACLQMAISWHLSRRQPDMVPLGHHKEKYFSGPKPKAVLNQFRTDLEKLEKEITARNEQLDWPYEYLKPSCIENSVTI
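Purified human 12hLO (150 nM), preincubated 15 min with compound, then 40 uM arachidonic acid for 30 min, room temperature, Hepes pH 7.0 with 0.01% Triton X-100. Hydroperoxide detected by ferrous iron/xylenol orange; 573/405 nm absorbance ratio gives reaction progress.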
Numbers stand for hits; i = inactive; ? = inconclusive; nt = no result given; [ ] = remark or other dose. Shown are actives, neighbours in structure and some others; about 10% of the full set was active somewhere. Unless noted, the call rests on the fitted dose curve; in most records, active means well fitted curve in the direction sought with a large enough effect; inconclusive means small, poorly fitted or top-dose-only effect, or another doubt; inactive means no such curve, though single readings can be large; an effect the other way counts as inactive or inconclusive.

SMILES	ALDH1A1 inh	GLA inh pH 4.5	GLA spleen mod	HPGD block	PNC assembly inh	ALOX12 inhib
COC(=O)N/N=C/c1cc(Cl)c(OCc2ccccc2F)c(OC)c1	nt	i	i	nt	nt	nt
CC(=O)c1sc(Nc2ccc(C)cc2)nc1C	i	i[21.1 µM]	i	nt	nt	nt
CC(C)CCc1noc(CN2CCN(c3ccc(Cl)cn3)CC2)n1	4µM	i	i	nt	nt	nt
CCC(C)n1cnc2c(c1=O)c1nc3ccccc3nc1n2Cc1ccccc1OC (stereo not given)	?	i	i	i	i	i
COc1cc(OC)cc(C(=O)N[C@H](C(=O)Nc2nc(-c3ccc(OC)c(OC)c3)cs2)C(C)C)c1	nt	i	i	nt	nt	nt
CCn1c(SCC(=O)OC)nnc1-c1ccccc1	i	i	i	nt	nt	nt
O=C(CCc1ccccc1)NNC(=S)NC(=O)c1ccc(Cl)cc1	11µM	i	i	i	?	i
O=C(CSc1ncnc2sc3c(c12)CCCC3)c1ccccc1	?	i	i	i	?	i
Cc1ccccc1OCC(=O)Nc1ccc(Cc2ccncc2)cc1	?	i	i	17.8µM	?	i
CC(C)(C)c1cc[n+](-c2[nH]c(=O)sc2/C=N/NC([S-])=Nc2ccccc2)cc1	25µM	i	i	nt	nt	nt
O=C(c1cc2ccccc2oc1=O)N(Cc1cccs1)Cc1cccs1	11.2µM	i	i	i	i	i
C[C@@]1(C(NC(=O)Cc2ccc(C(F)(F)F)cc2)c2ccc(-c3ccccc3)cc2)C[C@H]1C1CCCCC1 (stereo not given in full)	i	i	i	i	nt	i
CCOC(=O)Cc1csc(SCC(=O)NC2CCCCC2)n1	i	i	i	?	i	i
Cn1c(=O)c2c(nc(SCc3cccnc3)n2Cc2ccccc2)n(C)c1=O	22.4µM	i	i	i	i	i
C=CCN1C(=O)S/C(=C/c2ccsc2)C1=O	12.6µM	i	i	i	i	i
CC[C@H](CC[C@@H](C)C1CC[C@H]2[C@@H]3CC=C4C[C@@H](O)CC[C@]4(C)[C@H]3CC[C@]12C)C(C)C (stereo not given in full)	i	i	i	i	nt	i
c1ccc2c(c1)OC(CCCN1CCCCC1)c1ccccc1S2 (stereo not given)	i	i	i	i	-100	i
O=C(c1cnccn1)N1CCC2(CCN(Cc3nccs3)CC2)CC1	i	nt	i	i	nt	i
Oc1ccc(CNCc2ccccc2)c2cccnc12	i[13.5 µM]	nt	nt	i	nt	i[11.4 µM]
O=C(/C=C/c1ccc(O)cc1)c1ccc(NC2=C(N3CCCCC3)C(=O)c3ccccc3C2=O)cc1	8.9µM	i	i	i	i	i
CC(C)Cc1cc(C(=O)Nc2cc(Cl)ccc2Cl)no1	i	i	i	14µM	i	i
CC(=O)c1sc(NC(=O)c2ccccc2C)nc1C	?	i	i	nt	nt	nt
CCOc1ccc(OCc2ccc(C(=O)N3CCOCC3)cc2)cc1	3.5µM	i	i	16µM	i	i
CCN(CC)CCN(Cc1cc2cc3c(cc2[nH]c1=O)OCCO3)C(=O)NC1CCCCC1	?	i	i	?	?	i
Cc1ccc(/C=C/C(=O)NCC2COc3ccccc3O2)o1 (stereo not given)	6.3µM	i	i	nt	nt	nt
SMILES	ALDH1A1 inh	GLA inh pH 4.5	GLA spleen mod	HPGD block	PNC assembly inh	ALOX12 inhib
Cc1ccc(-c2cc3cccc[n+]3cc2-c2ccc(C)cc2)cc1	?	i	i	?	i	i
COCCN(C(=O)Cc1cccs1)C(C(=O)NCc1ccc(OC)cc1)c1ccc(C)cc1 (stereo not given)	2µM	i	i	i	i	i
O=C(Cc1ccc([N+](=O)[O-])cc1)N1CCCc2ccccc21	i	i	i	nt	nt	nt
O=C1CC(Cc2ccccc2)C(=O)N1CCCn1ccnc1 (stereo not given)	16µM	i	i	i	?	i
CCOc1ccc(-c2cc(C(=O)NN)[nH]n2)cc1	?	i	i	i	?	i
CCOc1ccc(OCc2ccc(C(=O)N3CCCC(C)C3)cc2)cc1 (stereo not given)	?	i	i	nt	nt	nt
Cc1ccc(C(=O)NNC(=S)Nc2cccc(Cl)c2Cl)cc1[N+](=O)[O-]	2.8µM	i	i	11µM	i	i
Cc1onc(-c2ccccc2Cl)c1C(=O)O/N=C(\N)c1ccc([N+](=O)[O-])o1	13µM	i	i	nt	nt	nt
Cc1onc(-c2ccccc2Cl)c1C(=O)Nc1ccc(-c2nnc3n2CCCCC3)cc1	i	i	i	15.8µM	?	i
Clc1ccc2c(NCc3ccccn3)ncnc2c1	3.5µM	i	i	?	i	i
NS(=O)(=O)c1ccc(NC(=O)CN2C(=O)CCC2=O)cc1	nt	i	i	nt	nt	nt
O=C(CCSCCC(=O)NCc1ccco1)NCc1ccco1	18µM	i	i	16µM	i	i
N#CCSCC(=O)Nc1ccc(Br)cc1	i	i	i	i	i	i
S=c1[nH]nc(-c2cc(-c3ccco3)[nH]n2)n1-c1ccccc1Cl	7.1µM	i	i	32µM	i	?
CCN(CC)c1ccc(/C=N/NS(=O)(=O)c2ccc(CNC(C)=O)cc2)cc1	?	i	i	i	i	i
COc1ccc(CSc2nncn2N)cc1[N+](=O)[O-]	?	i	i	i	-89.1	i
O=C(C(Cc1ccccc1)N1C(=O)c2ccccc2C1=O)N1CCc2ccccc21 (stereo not given)	i	i	i	i	-100.0	i
Cc1cc(N2CCOCC2)nc(SCC(=O)c2ccc(Cl)cc2)n1	i	i	i	i	i	i
COc1cc(C/C=C\c2ccccc2)c(OC)cc1O	25µM	i	i	i	nt	nt
O=c1[nH]c2ccccc2nc1/C=C/c1ccc(Cl)cc1	i	i	i	nt	nt	nt
O=C1c2ccccc2-c2nc3ccccc3nc21	13µM	i	i	i	?	i
CC(C)Cc1nnc(NS(=O)(=O)Cc2ccccc2)s1	13µM	i	i	20µM	?	i
COc1cc([N+](=O)[O-])cc2sc(NC(=O)c3c(F)cccc3F)nc12	7.9µM	i	i	nt	nt	nt
CC1CC(C)CN(c2cc(N(C)CCO)c([N+](=O)[O-])c3nonc23)C1 (stereo not given)	11.2µM	i	i	nt	nt	nt
Cc1ccc(OCC(O)Cn2c(N3CCOCC3)nc3c2c(=O)[nH]c(=O)n3C)cc1 (stereo not given)	i	i	i	nt	-94	i
C[N+]1(CCC(=O)c2ccco2)CC2CCC(CC2)C1 (stereo not given)	i[13.5 µM]	nt	nt	i	nt	i[11.4 µM]
Oc1[nH]c2ccc(Br)cc2c1N=NC(=S)NCC1CCCO1 (stereo not given)	nt	i	i	nt	nt	nt
Cn1cccc1C(=O)N1CCC2(CC1)CN(C(=O)Nc1cccc(F)c1)C2	i	nt	i	i	nt	i
COc1ccc(C(=O)/C=C/c2ccc(O)cc2)cc1	?	i	i	nt	nt	nt
